# In PubChem BioAssay:
# Values joined by “and” are separate entries in the source; they are usually repeats but may differ in a detail not shown here. Equal entries are not always repeated. Active and inactive are the calls of the source. Unless noted, how the calls were made is not given here.
# Assays:
# [1] = system: Wnt5a (protein binding on small-molecule microarray); test: Wnt5a binders on small-molecule microarray, primary screen, biophysical, 635/667 nm fluorescence (AID 1142); settings: 635 nm fluorescence, higher = more signal;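 further: fluorescence read at 667 nm with signal to noise per printed feature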
# [2] = cell viability in Huh7 cells, primary screen, cytotoxicity control for HCV replication inhibitor project, CellTiter-Glo luminescence, basal, 48 h (AID 1143); settings: Huh7 HCV replicon, higher = more signal, called active from +8 up or from −8 down;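 further: Huh7 hepatoma cells carrying a hepatitis C replication reporter with no stimulus; test concentration not given here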
# [3] = P. aeruginosa biofilm formation inhibitors, primary screen, PAO1 strain, BacTiter-Glo luminescence, LB-PBS (AID 1144); settings: 12 h, higher = more signal
# [4] = CREB reporter modulators without forskolin, primary screen, cell-based, PC12, CRE-LacZ reporter, unstimulated (AID 1145); settings: no forskolin, luminescence, 4.5 h, higher = more signal, called active from +8 up or from −8 down
# [5] = CREB reporter modulators under forskolin, primary screen, cell-based, PC12, CRE-LacZ reporter, forskolin-stimulated (AID 1146); settings: luminescence, 4.5 h, higher = more signal, called active from +8 up or from −8 down;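 further: PC12 cells with 6xCRE LacZ reporter stimulated by forskolin 10 µM; beta-galactosidase reporter signal reflecting CREB driven transcription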
# [6] = target: Streptavidin (Streptomyces avidinii) (UniProt P22629); test: streptavidin binders on small-molecule microarray, primary screen, artefact control for SMM compound annotation, biophysical, 635/667 nm fluorescence (AID 1147); settings: streptavidin binding, higher = more signal;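 further: signal reflects streptavidin binding to arrayed compounds as a control protein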
# [7] = small-molecule binders of probe aInhba, primary screen, biochemical, small-molecule microarray, 635/667 nm fluorescence (AID 1148); settings: higher = more signal;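 further: score merges 667nm spot fluorescence with signal-to-noise for antibody binding to printed compounds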
# Torsin-1A (Homo sapiens) [8] = target: Torsin-1A (Homo sapiens) (UniProt O14656); test: torsin A binders from cell lysate, primary screen, small-molecule microarray, wild-type, 635/667 nm (AID 1149); settings: COS7 hTOR1A-WT lysate, 635 nm fluorescence, higher = more signal
# Torsin-1A (Homo sapiens) [9] = target: Torsin-1A (Homo sapiens) (UniProt O14656); test: small-molecule binders of mutant TOR1A in lysate, primary screen, cell lysate, small-molecule microarray, COS7 lysate, 635/667 nm fluorescence (AID 1150); settings: COS7 hTOR1A mutant lysate, 635 nm fluorescence, higher = more signal;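 further: score pools 667 nm emission and signal to noise measuring lysate protein binding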
# [10] = system: Sonic hedgehog protein (Shh); test: small-molecule binders of Shh protein, primary screen, biochemical, small-molecule microarray, 635/667 nm fluorescence (AID 1151); settings: small-molecule microarray binding, 635 nm fluorescence; higher = more signal;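 further: Shh protein binding to compounds spotted on small-molecule microarray slides; score combines spot fluorescence intensity with signal-to-noise across triplicate slides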
# [11] = E. coli DRC41 culture turbidity changes, primary screen, E. coli filamentation inducer project, strain DRC41, OD650, 48 h (AID 1152);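 further: E. coli MC1000 strain DRC41 lacking acrAB efflux pump and sulA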; settings: E. coli DRC41 (acrAB sulA), higher = more signal, called active from +8 up or from −8 down
# [12] = small-molecule binders of probe aLefty1, primary screen, biochemical, small-molecule microarray, 635/667 nm fluorescence (AID 1153); settings: higher = more signal;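 further: score merges spot fluorescence with signal-to-noise ratio from the scanned slide images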
# [13] = PSAC antagonists in infected red cells, primary screen, cell-based, P. falciparum Indochina, OD700, 1 h (AID 1154); settings: P. falciparum Indochina infected RBC osmotic lysis, higher = more signal, called active from +8 up or from −8 down
# [14] = PSAC antagonists in infected red cells, primary screen, cell-based, P. falciparum Indochina, OD700, 2 h (AID 1155);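 further: lysis reports solute entry through the parasite surface anion channel PSAC; channel blockers reduce lysis of infected cells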; settings: P. falciparum Indochina infected erythrocytes, osmotic lysis OD700; higher = more signal, called active from +8 up or from −8 down
# [15] = osmotic lysis modulators in infected erythrocytes, primary screen, PSAC antagonist project, cell-based, P. falciparum Indochina, OD700, 3 h (AID 1156); settings: higher = more signal, called active from +8 up or from −8 down
# [16] = PSAC antagonists in infected red cells, primary screen, cell-based, P. falciparum Indochina, OD700, 18 h (AID 1157); settings: P. falciparum Indochina infected erythrocytes, osmotic lysis OD700, 18 h; higher = more signal, called active from +8 up or from −8 down
# [17] = modulators of S6 phosphorylation in cells, primary screen, cell-based, A549, cytoblot, luminescence, serum-stimulated (AID 1158); settings: A549 phospho-S6 cytoblot, 5 h, higher = more signal;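 further: serum-stimulated A549 lung adenocarcinoma cells; signal is phosphorylated S6 detected by cytoblot immunostaining with HRP secondary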
# [18] = target: NADPH oxidase 2 (Homo sapiens) (UniProt P04839); test: NOX2-dependent H2O2 signal modulators, primary screen, NOX inhibitor project, cell-based, HEK293-NOX2, PMA-stimulated, Amplex Red fluorescence (AID 1159); settings: 45 min, higher = more signal, called active from +8 up or from −8 down; further: test concentration not given here
# [19] = target: NADPH oxidase 4 (Homo sapiens) (UniProt Q9NPH5); test: NOX4-dependent H2O2 signal modulators, primary screen, NOX inhibitor project, cell-based, HEK293-NOX4, tetracycline-induced, Amplex Red fluorescence (AID 1160); settings: 45 min, higher = more signal, called active from +8 up or from −8 down
# [20] = target: NADPH oxidase 5 (Homo sapiens) (UniProt Q96PH1); test: NOX5-dependent H2O2 signal modulators, primary screen, NOX inhibitor project, cell-based, HEK293-NOX5, Amplex Red fluorescence (AID 1161); settings: HEK293-NOX5, ionomycin, 45 min, higher = more signal
# NADPH oxidase 5 (Homo sapiens), sequence (Q96PH1 whole entry, looked up): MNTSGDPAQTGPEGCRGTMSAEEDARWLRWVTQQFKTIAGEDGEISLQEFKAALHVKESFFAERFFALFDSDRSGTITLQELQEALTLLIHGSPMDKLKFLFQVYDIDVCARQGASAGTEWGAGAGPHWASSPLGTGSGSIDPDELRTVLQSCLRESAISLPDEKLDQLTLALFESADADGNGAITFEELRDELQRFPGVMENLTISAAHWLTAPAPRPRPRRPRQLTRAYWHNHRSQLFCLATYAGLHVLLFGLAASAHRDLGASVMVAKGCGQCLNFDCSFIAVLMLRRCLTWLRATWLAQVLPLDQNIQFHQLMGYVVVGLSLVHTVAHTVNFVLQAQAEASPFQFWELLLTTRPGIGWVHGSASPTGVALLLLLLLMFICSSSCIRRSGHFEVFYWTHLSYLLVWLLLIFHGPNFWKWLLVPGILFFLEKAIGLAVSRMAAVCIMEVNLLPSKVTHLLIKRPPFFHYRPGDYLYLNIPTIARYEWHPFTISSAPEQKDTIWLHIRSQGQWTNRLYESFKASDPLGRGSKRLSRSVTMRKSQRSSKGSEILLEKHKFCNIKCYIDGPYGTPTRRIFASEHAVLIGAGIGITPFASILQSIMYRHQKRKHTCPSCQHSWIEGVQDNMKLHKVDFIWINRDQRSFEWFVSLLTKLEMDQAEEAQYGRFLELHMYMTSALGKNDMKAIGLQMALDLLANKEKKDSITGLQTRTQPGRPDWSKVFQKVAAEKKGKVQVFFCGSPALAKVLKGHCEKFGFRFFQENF
# NADPH oxidase 4 (Homo sapiens), sequence (Q9NPH5 whole entry, looked up): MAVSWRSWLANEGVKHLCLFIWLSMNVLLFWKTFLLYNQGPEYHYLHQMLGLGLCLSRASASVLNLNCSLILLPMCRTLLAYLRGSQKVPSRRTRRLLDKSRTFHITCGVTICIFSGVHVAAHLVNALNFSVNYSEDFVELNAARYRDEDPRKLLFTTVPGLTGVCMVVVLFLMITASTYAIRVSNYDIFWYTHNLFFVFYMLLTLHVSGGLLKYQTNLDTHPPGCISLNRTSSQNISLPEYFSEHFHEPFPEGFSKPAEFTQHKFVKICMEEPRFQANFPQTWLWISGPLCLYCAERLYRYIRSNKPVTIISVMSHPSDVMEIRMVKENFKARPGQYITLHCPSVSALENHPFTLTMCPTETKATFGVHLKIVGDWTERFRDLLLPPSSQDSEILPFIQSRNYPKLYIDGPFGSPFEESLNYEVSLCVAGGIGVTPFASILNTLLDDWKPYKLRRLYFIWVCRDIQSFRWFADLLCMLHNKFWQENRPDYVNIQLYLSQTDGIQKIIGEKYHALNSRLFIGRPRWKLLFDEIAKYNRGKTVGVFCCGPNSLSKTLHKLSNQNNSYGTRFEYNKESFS
# Streptavidin (Streptomyces avidinii), sequence (P22629 whole entry, looked up): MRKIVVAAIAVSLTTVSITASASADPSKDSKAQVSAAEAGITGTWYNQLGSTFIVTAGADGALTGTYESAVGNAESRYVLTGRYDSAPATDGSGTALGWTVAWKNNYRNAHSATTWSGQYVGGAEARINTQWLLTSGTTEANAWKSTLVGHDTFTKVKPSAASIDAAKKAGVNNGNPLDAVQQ
# NADPH oxidase 2 (Homo sapiens), sequence (P04839 whole entry, looked up): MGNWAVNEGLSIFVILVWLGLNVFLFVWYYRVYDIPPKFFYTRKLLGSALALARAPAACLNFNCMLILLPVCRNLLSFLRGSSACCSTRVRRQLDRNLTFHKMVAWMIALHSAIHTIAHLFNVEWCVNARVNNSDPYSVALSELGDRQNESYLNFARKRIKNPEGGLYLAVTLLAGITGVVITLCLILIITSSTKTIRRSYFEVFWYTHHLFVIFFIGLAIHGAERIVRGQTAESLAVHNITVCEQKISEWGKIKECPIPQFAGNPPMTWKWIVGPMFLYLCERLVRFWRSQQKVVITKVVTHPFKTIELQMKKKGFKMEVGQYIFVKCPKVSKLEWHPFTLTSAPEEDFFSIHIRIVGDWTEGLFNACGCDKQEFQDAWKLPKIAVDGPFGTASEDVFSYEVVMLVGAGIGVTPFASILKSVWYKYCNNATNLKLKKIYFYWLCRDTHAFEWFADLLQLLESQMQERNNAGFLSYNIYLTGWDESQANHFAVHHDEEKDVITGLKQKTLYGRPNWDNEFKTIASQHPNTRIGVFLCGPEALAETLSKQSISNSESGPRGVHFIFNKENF
# Torsin-1A (Homo sapiens), sequence (O14656 whole entry, looked up): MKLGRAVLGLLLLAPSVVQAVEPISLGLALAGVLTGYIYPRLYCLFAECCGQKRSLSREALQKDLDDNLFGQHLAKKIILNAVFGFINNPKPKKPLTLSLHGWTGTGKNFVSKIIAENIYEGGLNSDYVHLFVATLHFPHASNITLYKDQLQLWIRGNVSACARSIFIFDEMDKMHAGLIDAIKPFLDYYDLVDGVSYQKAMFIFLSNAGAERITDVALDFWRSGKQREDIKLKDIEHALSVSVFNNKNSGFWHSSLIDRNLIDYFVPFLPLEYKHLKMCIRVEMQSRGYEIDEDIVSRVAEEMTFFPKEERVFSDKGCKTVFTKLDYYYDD
SMILES,composite z-score [1],z-score [2],z-score [3],z-score [4],z-score [5],composite z-score [6],composite z-score [7],composite z-score (Torsin-1A (Homo sapiens) [8]),composite z-score (Torsin-1A (Homo sapiens) [9]),composite z-score [10],z-score [11],composite z-score [12],z-score [13],z-score [14],z-score [15],z-score [16],z-score [17],z-score [18],z-score [19],z-score [20]
C=CCN(Cc1ccccc1)C(=O)C1N(c2c(Cl)cccc2CO)C(=O)C2C(C(=O)O)C3C=CC21O3 (stereo not given),-0.597 and -1.05,-0.634 (inactive) and -0.0943 (inactive),-2.23 (inactive) and -0.0736 (inactive),-0.619 (inactive) and -0.216 (inactive),-1.1 (inactive) and 0.577 (inactive),-1.38 and -2.19,-0.182 and -0.364,-0.986 and -1.77,-1.2 and -1.14,-0.796 and -0.69,3.44 (inactive) and 0.465 (inactive),-0.147,-0.97 (inactive) and 0.504 (inactive),-0.994 (inactive) and 0.698 (inactive),-0.847 (inactive) and 0.14 (inactive),-1.32 (inactive) and 0.357 (inactive),1.33 and -0.0264,0.00151 (inactive) and 0.1 (inactive),-0.574 (inactive) and -0.406 (inactive),-0.259 and -0.994
CO[C@H]1COC(=O)CC=C[C@@H](C)COC(=O)[C@@H](OCc2ccccc2)C=C[C@@H]1C,-0.134,-0.356 (inactive),0.106 (inactive),0.79 (inactive),-0.471 (inactive),0.999,-0.3,2.35,2.28,1.96,1.08 (inactive),-0.334,1 (inactive),-0.104 (inactive),0.362 (inactive),-0.0412 (inactive),0.21,0.46 (inactive),1.19 (inactive),0.308
CC(C)=CCCC(C)=CCON=C1C[C@@H](O)[C@@H](O)[C@@H]2[C@@H]3C(=O)N([C@@H](C)c4ccccc4)C(=O)[C@@H]3CC[C@H]12,0.111,-3.97 (inactive),1.09 (inactive),-0.295 (inactive),-0.323 (inactive),0.0138,-0.233,0.594,0.26,1.18,-0.125 (inactive),-0.0603,11.1 (active),0.362 (inactive),1.3 (inactive),-0.944 (inactive),1.27,-1.06 (inactive),-0.306 (inactive),-4.23
CCOC(=O)CCN1C(=O)[C@H]2[C@H]3[C@H](O)[C@H](O)CC(=NNC(=O)OCC)[C@@H]3CC[C@H]2C1=O,0.201,0.0243 (inactive),-0.129 (inactive),0.796 (inactive),0.261 (inactive),-0.283,-0.0791,0.274,0.608,0.188,0.542 (inactive),-0.193,-0.48 (inactive),0.189 (inactive),-0.602 (inactive),-0.0634 (inactive),-0.494,-0.489 (inactive),0.916 (inactive),0.754
